Measurements as given in PubChem BioAssay.
Several values for one entry are separate records, joined by “and”; a condition that tells them apart may be missing. Identical values can stand only once. For some of these results: Entries with a potency or affinity are not part of this list. Activity calls are given as the source filed them.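 How the source made its calls: active means z-score of at least 1.8 in each of two replicates, scored against plate mean and spread of sample wells; inactive means the rest.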

Experiments:
[1] = blockers of polyQ-driven CASP3 activation – cell-based (AID 1583); conditions: polyglutamine-induced caspase-3 activation, cell assay; stronger effect = higher value;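 tested at 10 µM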
[2] = yeast 75Q aggregation reduction – 75Q-TubU reporter (AID 1593); conditions: Yeast 75Q polyglutamine aggregation reporter
[3] = restoration of touch response, mutant HTT neurons – whole organism, C. elegans mechanosensory neurons, N-terminal huntingtin (AID 1599); conditions: C. elegans polyQ-huntingtin mechanosensory neurons, stronger effect = higher value
[4] = blockers of cytochrome c efflux from mitochondria – biochemical, purified mitochondria (AID 1603); conditions: stronger effect = lower value;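 further: mouse liver mitochondria challenged with calcium chloride; signal normalized to the plate average as 100%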
[5] = polyglutamine aggregate formation blockers (AID 1604); conditions: polyglutamine-induced protein aggregation inhibition assay; stronger effect = higher value; tested at 2.5 µM
[6] = glutamate transport activators, MN-1 cells, MN-1 cell line (AID 1612); conditions: MN-1 motor neuron cells, stronger effect = higher value;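 further: tested at 1 µM final; 0% = mean of DMSO vehicle wells on each plate; positive means more glutamate uptake than control and negative means less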
[7] = GFP-Q80 aggregate reduction, neuronal-like cells, cell-based, NGF-treated PC12, GFPQ80 (AID 1614); conditions: PC12 NGF-treated GFP-polyQ80 inclusion reduction;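 further: lower means fewer inclusions and 0 means no inclusions at all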
[8] = 75Q-TubH aggregate inhibition, S. cerevisiae, yeast (AID 1616); conditions: S. cerevisiae 75Q-TubH polyglutamine aggregation suppression; stronger effect = higher value
[9] = galactose survival enhancers in mitochondrial complex I cybrids – cell-based, galactose medium, ATP luminescence, primary screen (AID 1645843); conditions: complex I mutant cybrid cells, 72 h, stronger effect = higher value;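 further: positive z means more ATP and so rescue of galactose-driven cybrid death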

Molecule COC(=O)C(C)C[N+](C)(C)C (stereo not given) has an inhibition [1] of -13.8%, a score [2] of 1.1 and a rescue above control [3] of -5.92. The cytochrome c release ratio [4] was 1.54, the inhibition of aggregation [5] was 60.6% and the glutamate uptake change [6] was 0.97%. It also gave an inclusion score [7] of 2 and an aggregation suppression score [8] of 1.5.

With CC(=O)OCC(=O)[C@@]1(O)CC[C@H]2C3CCC4=CC(=O)CCC4(C)[C@@]3(F)[C@@H](O)CC21C (stereo not given in full) the inhibition [1] was 9.6%, the score [2] was 1 and the rescue above control [3] was 20.3. It also gave a cytochrome c release ratio [4] of 0.71, an inhibition of aggregation [5] of 88.9% and a glutamate uptake change [6] of 7.44%. It also gave an inclusion score [7] of 2 and an aggregation suppression score [8] of 1.14.

For CNCCCNC1CCN(c2ccc(-c3cccc(F)c3)cc2)CC1, the z-score [9] was -1.3 (inactive).

In the case of CCCCn1nnnc1NC(=O)NC1CCN(Cc2ccncc2)CC1, the z-score [9] is reported as -0.755 (inactive).

With OC[C@@H](Cc1ccccc1)NC1CCCCCC1 the z-score [9] was -0.55 (inactive).

In the case of CC(C)[C@@H](C)/C=C/[C@@H](C)C1CC[C@H]2/C(=C/C=C3\C[C@@H](O)CC[C@@H]3C)CCC[C@]12C (stereo not given in full), the inhibition [1] is reported as 63.6%, the score [2] is reported as 0.42 and the rescue above control [3] is reported as 5.3. For the same molecule, the cytochrome c release ratio [4] was 0.91, the inhibition of aggregation [5] was 83.3% and the glutamate uptake change [6] was -13.9%. The aggregation suppression score [8] was 0.578.

In the case of O=C1CC(C(=O)N2CCc3sccc3C2)c2cc(F)ccc2N1 (stereo not given), the z-score [9] is reported as 4.16 (active).

In the case of NC(=O)NCc1cn(C2CCN(C(=O)C3CCCCCC3)CC2)nn1, the z-score [9] is reported as -0.575 (inactive).

With Cn1ccnc1C(=O)c1cccc(-c2ccccc2Cl)c1 the z-score [9] was -0.515 (inactive).

With C=C1C2(C(=O)N3CCC(c4cccc(OC)c4OC)C3)CCC(C2)C1(C)C (stereo not given) the z-score [9] was 1.19 (inactive).

For CC(C)Oc1ccc(Cl)cc1-c1nnc2ccc(Cl)cn12, the z-score [9] was 0.31 (inactive).

For O=c1c2sc(-c3ccc(F)cc3)cc2ncn1Cc1nc2ccccc2[nH]1, the z-score [9] was 0.44 (inactive).

For O=C(CN1CCOC1=O)NCCc1cccc(F)c1, the z-score [9] was -0.505 (inactive).

In the case of CCOC(=O)c1cc(C)nc(N2CCCC(c3nc(C(C)C)no3)C2)n1 (stereo not given), the z-score [9] is reported as -0.54 (inactive).

With CC(O)Cc1cn(CC2CCN(C(=O)C3CCCCCC3)CC2)nn1 (stereo not given) the z-score [9] was -0.51 (inactive).

For Cc1ccsc1C(=O)N1CCC(n2cc(C(C)(C)O)nn2)CC1, the z-score [9] was -0.505 (inactive).

With CCCCCNC(=O)N1CCC2(CC1)Nc1ccccc1N(CC)C2=O the z-score [9] was -0.065 (inactive).

For CC(C)CN1CCN(Cc2ccco2)C(CCO)C1 (stereo not given), the z-score [9] was -0.595 (inactive).

With COc1ccc2c(c1)C=C(CNc1cccnc1)CO2 the z-score [9] was 0.615 (inactive).

With O=C(Nc1cccc(-c2cncnc2)c1)c1ccc2c(c1)OCO2 the z-score [9] was -0.62 (inactive).

For COC(=O)c1ccc(C(=O)N2CCNC(=O)C2Cc2ccccc2)cc1 (stereo not given), the z-score [9] was -0.49 (inactive).

In the case of Cc1nn(C)cc1-c1ccnc(NC(CC(C)(C)C)c2cccnc2)n1 (stereo not given), the z-score [9] is reported as 1.75 (inactive).

With Cc1ccc(-c2ncccc2OC2(C(=O)O)CCCC2)cc1C the z-score [9] was -0.735 (inactive).

For COc1ccc(C(=O)N2CCNC(=O)C2Cc2ccccc2)cc1F (stereo not given), the z-score [9] was -0.505 (inactive).

With CC(=O)CCC1C2=NC(=C\C3=NC(=C(/C)C4=NC(C)(C5[N-]/C(=C\2C)C(C)(CCC(=O)NCC(C)OP(=O)(O)O[C@@H]2[C@@H](CO)OC(n6cnc7cc(C)c(C)cc76)[C@@H]2O)C5CC(N)=O)C(C)(CC(N)=O)C4CCC(N)=O)/C(C)(CC(N)=O)C3CCC(N)=O)/C1(C)C.[CH2-][C@H]1OC(n2cnc3c(N)ncnc32)[C@H](O)[C@@H]1O.[Co+2] (stereo not given in full) the inhibition [1] was 55.6%, the score [2] was 1.56 and the rescue above control [3] was 0.82. The cytochrome c release ratio [4] was 0.56, the inhibition of aggregation [5] was 44.4% and the glutamate uptake change [6] was 14.2%. The aggregation suppression score [8] was 1.42.

For CCCCCNC(=O)N1CCC2(CC1)Nc1ccccc1N(CC1CC1)C2=O, the z-score [9] was 0.705 (inactive).

In the case of CCC(C)C(c1nc(C(C)C)no1)N1Cc2ccccc2C1=O (stereo not given), the z-score [9] is reported as -0.17 (inactive).

With Cc1nsc(NC(=O)N2CCCCC2c2ccc(F)cc2)n1 (stereo not given) the z-score [9] was -0.445 (inactive).

With CC(CCCC(C)(C)O)CCNCC1(CO)CCC1 (stereo not given) the z-score [9] was -0.48 (inactive).

With CCCn1nc(NC(=O)Cn2ccc(-c3ccccc3F)n2)c2ccccc21 the z-score [9] was -1.28 (inactive).

In the case of COc1nccnc1-c1cccc(-n2cccn2)c1, the z-score [9] is reported as -0.545 (inactive).

With Cc1nsc(NC(=O)NCc2ccccc2OC(F)(F)F)n1 the z-score [9] was 0.2 (inactive).

In the case of CCc1ncc(C(=O)N2CCCC(Cn3cc(-c4ccccc4)nn3)C2)cn1 (stereo not given), the z-score [9] is reported as 0.19 (inactive).

For CCN(C)Cc1ccc(-c2nc(C(F)(F)F)c(C)c(=O)[nH]2)cc1, the z-score [9] was 0.97 (inactive).

In the case of Cn1nc(NC(=O)Cn2ccc(-c3ccsc3)n2)c2ccccc21, the z-score [9] is reported as 0.985 (inactive).

For CN1CCN(CC(C)(C)C)CC1CCO (stereo not given), the z-score [9] was -0.57 (inactive).

In the case of Fc1ccc(C(c2ccccc2)(c2ccccc2F)n2ccnc2)cc1 (stereo not given), the inhibition [1] is reported as -9.56% and 14%, the score [2] is reported as 1.45 and 0.36 and the rescue above control [3] is reported as 12 and 6.65. The cytochrome c release ratio [4] was 3.37 and 1.21, the glutamate uptake change [6] was 5.37% and 7.94% and the inclusion score [7] was 2. For the same molecule, the aggregation suppression score [8] was 1.35 and 0.117.

In the case of COc1cccc(C(=O)c2ccccc2O)c1O, the inhibition [1] is reported as -4.26%, the score [2] is reported as 0.2 and the rescue above control [3] is reported as 0. For the same molecule, the cytochrome c release ratio [4] was 1.59, the inhibition of aggregation [5] was 85.8% and the glutamate uptake change [6] was -9.84%. The aggregation suppression score [8] was 0.104.

With CC(C)Cc1noc(C2C3CCC4C(CCC32)C4(Cl)Cl)n1 (stereo not given) the z-score [9] was -0.52 (inactive).

In the case of Cc1c(C(F)(F)F)nc(-c2ccc(CN(C)Cc3ccccn3)cc2)[nH]c1=O, the z-score [9] is reported as -0.485 (inactive).

For Cc1cc(NC(=O)Cn2ccc(-c3cccc(F)c3)n2)n(-c2ccccn2)n1, the z-score [9] was -0.96 (inactive).

For CN1CCN(Cc2cnc3ccccc3c2)CC1CCO (stereo not given), the z-score [9] was 0 (inactive).

In the case of Cc1cccc2c(C(=O)N3CCN(C)C(=O)C3C)cc(-c3cnc(N)nc3)nc12 (stereo not given), the z-score [9] is reported as 2.6 (inactive).

In the case of CCC1(CO)CCCN(c2ncc(C(F)(F)F)cc2Cl)C1 (stereo not given), the z-score [9] is reported as 2.98 (active).

With Cc1cc(CN2CCN(C)C(CCO)C2)c2cccc(C)c2n1 (stereo not given) the z-score [9] was -0.035 (inactive).

With Cc1nnc2ccc3nnc(-c4cc(Cl)ccc4OC(C)C)n3n12 the z-score [9] was -0.5 (inactive).

In the case of CC1CCCCN1Cc1ccc(-c2nc(CCn3cccn3)cc(=O)[nH]2)cc1 (stereo not given), the z-score [9] is reported as -0.245 (inactive).
